Test results published in PubChem BioAssay AID2058 (Sanford-Burnham Center for Chemical Genomics, 2009).
The whole screen tested about 290,000 compounds, of which about 150 (0.052%) were called active.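 How the source made its calls: active means inhibition of at least 50% with at least 30 cells and total cytoplasm GFP at most 10,000,000; inconclusive means under 30 cells or total GFP of 10,000,000 plus; inactive means the rest.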 The list comes from a sample in which actives are over-represented; it also holds similar structures and randomly drawn compounds. Potency and affinity values are given separately.

What follows are compounds tested against G-protein coupled receptor 35 (Homo sapiens) (UniProt Q9HC97) (assay: inhibition of zaprinast-stimulated GPR35 beta-arrestin translocation – imaging, U2OS, beta-arrestin-GFP, zaprinast agonist, primary screen (AID 2058)). Conditions: zaprinast antagonism, at 10 µM, active compounds read high.
G-protein coupled receptor 35 (Homo sapiens), sequence (Q9HC97 whole entry, looked up): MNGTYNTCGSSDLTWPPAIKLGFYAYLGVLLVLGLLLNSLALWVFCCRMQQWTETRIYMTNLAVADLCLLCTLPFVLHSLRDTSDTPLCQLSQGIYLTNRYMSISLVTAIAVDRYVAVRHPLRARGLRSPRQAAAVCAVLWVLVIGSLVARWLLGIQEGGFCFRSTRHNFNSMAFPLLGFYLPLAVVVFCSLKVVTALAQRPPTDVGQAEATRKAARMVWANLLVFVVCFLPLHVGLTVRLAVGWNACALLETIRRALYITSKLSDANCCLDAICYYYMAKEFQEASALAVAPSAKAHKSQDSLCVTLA
In the case of `N#C/C(=C\c1ccc(N2CCOCC2)o1)c1ccccc1`, the inhibition is reported as 19.5% (inactive).
In the case of `COc1ccc(-c2nc(-c3cccc(C)c3)nc(Cl)c2C#N)cc1`, the inhibition is reported as 13.1% (inactive).
`CCC(=O)Nc1nnc(SCC(=O)NCCc2ccc(OC)c(OC)c2)s1` was tested, and the inhibition was -2.7% (inactive).
In the case of `COc1ccc(N2CCN(C3CC(=O)N(Cc4ccccc4)C3=O)CC2)cc1` (stereo not given), the inhibition is reported as 6.4% (inactive).
`O=C(Nc1ccc(Cl)c(S(=O)(=O)N2CCOCC2)c1)c1ccccc1-c1ccc(C(F)(F)F)cc1` was tested, and the inhibition was -5.3% (inactive).
For `CC(C)(C)CC(C)(C)NC(=S)Nc1ccc(S(=O)(=O)N2CCOCC2)cc1`, the inhibition was -2.7% (inactive).
For `COc1ccc2nc3oc(C(=O)N4CCN(c5cccc(C(F)(F)F)c5)CC4)cc3cc2c1`, the inhibition was 8.6% (inactive).
`O=C(NC1CCCc2ccccc21)c1cn2ccccc2n1` (stereo not given) was tested, and the inhibition was 13.2% (inactive).
With `COC(=O)c1cc(NC(=O)c2cccc(Cl)c2)c(=O)oc1/C=C/Nc1cc(C)cc(C)c1` the inhibition was 93.3% (active).
In the case of `N#C/C(=C/c1ccc(N2CCOCC2)o1)C(=O)NC1CCCCC1`, the inhibition is reported as 9.2% (inactive).
For `Cc1cc(C)c(NC(=O)NC2CCCCC2)c(C)c1`, the inhibition was -0.9% (inactive).
In the case of `Cc1ccc(C(=O)O)cc1NC(=O)C1=CSCCO1`, the inhibition is reported as -0.5% (inactive).
With `COC(=O)c1cc(NC(=O)c2ccccc2)c(=O)oc1C` the inhibition was -9.4% (inactive).
For `CCOc1ccc(NC(=O)C(C)Oc2ccccc2C(=O)Nc2cccc(Cl)c2Cl)cc1` (stereo not given), the inhibition was 12.3% (inactive).
With `COc1ccc2cc3cc(C(=O)N4CCN(c5ccccc5)CC4)oc3nc2c1` the inhibition was 6% (inactive).
`CCOC(=O)N1CC=C2C(C#N)=C(N)C(C#N)(C#N)[C@H](c3ccc(OCC)c(OCC)c3)[C@H]2C1` was tested, and the inhibition was -0.6% (inactive).
With `CN(C(=O)c1ccc2ccccc2c1)c1ccccn1` the inhibition was 13.4% (inactive).
With `COc1ccc(C(=O)Nc2ccc(Cl)cc2C(=O)NCc2ccco2)cc1` the inhibition was 14% (inactive).
In the case of `O=C1/C(=C/c2ccc(Cl)cc2)NC(=S)N1Cc1cccnc1`, the inhibition is reported as -2.2% (inactive).
For `N=C1/C(=C\c2ccc(-c3ccc(C(=O)O)cc3)o2)C(=O)N=C2SC=C(c3ccccc3)N12`, the inhibition was 43% (inactive).
With `Cc1ccc(NC(=O)C2C(c3ccccc3)C=CC(c3ccccc3)C2C(=O)O)cc1` (stereo not given) the inhibition was -4.3% (inactive).
With `CCc1nnc(NC(=O)c2cc(S(=O)(=O)N3CCOCC3)ccc2N2CCCCC2)s1` the inhibition was 4.8% (inactive).
For `O=C(CN1C(=O)S/C(=C/C=C/c2ccccc2)C1=O)Nc1ccc(C(=O)O)cc1`, the inhibition was -12.3% (inactive).
`CC(C)CC(NS(=O)(=O)OCC(Cl)(Cl)Cl)c1ccccc1` (stereo not given) was tested, and the inhibition was 6.5% (inactive).
For `COc1cccc(C2N=C(c3ccccc3C)NO2)c1OC` (stereo not given), the inhibition was 13.2% (inactive).
`Cc1ccc(NC(=O)COc2ccccc2C(=O)Nc2ccccc2)cc1Cl` was tested, and the inhibition was -17.7% (inactive).
In the case of `Cc1ccc(NC(=O)C(C)Sc2nnc(-c3cccnc3)n2-c2ccccc2)cc1` (stereo not given), the inhibition is reported as -0.8% (inactive).
In the case of `CC(/C=C1\SC(=S)N(CCC(=O)Nc2ccc(O)cc2)C1=O)=C\c1ccccc1`, the inhibition is reported as 0.1% (inactive).
In the case of `COc1ccc2c(c1)NC(c1cc(Cl)cc(Cl)c1O)c1cccn1-2` (stereo not given), the inhibition is reported as 12.6% (inactive).
For `CC(C)N1C(=O)S/C(=C/c2ccc(Sc3nc4ccccc4[nH]3)o2)C1=O`, the inhibition was -6.1% (inactive).
In the case of `COc1ccc(CNc2cc(C)nc3ccc(OC)cc23)cc1`, the inhibition is reported as 7.8% (inactive).
`CCOC(=O)C1CCN(C(=O)CSc2ccccc2)CC1` was tested, and the inhibition was -1.8% (inactive).
In the case of `CC(=O)c1sc2nc(-c3cccs3)cc(C(F)(F)F)c2c1N`, the inhibition is reported as 19.7% (inactive).
With `O=c1cc(CSCc2ccc(Cl)cc2)[nH]c(=O)[nH]1` the inhibition was 2.3% (inactive).
In the case of `CC(=O)N(c1ccccc1)C1CCCC1`, the inhibition is reported as -22.8% (inactive).
For `Cc1ccc(N/C(N)=N/c2nc(CSc3ccccn3)cc(=O)[nH]2)c(C)c1`, the inhibition was 2.7% (inactive).
For `COc1ccc(/C=C2\SC(=S)N(CCC(=O)Nc3cccc(C(=O)O)c3)C2=O)cc1`, the inhibition was 2.8% (inactive).
`O=C(NCc1nnc(SCc2ccc(C(F)(F)F)cc2)n1-c1ccccc1)C12CC3CC(CC(C3)C1)C2` was tested, and the inhibition was 89.4% (active).
`O=C1C(=O)N(CCN2CCOCC2)C(c2cccc(Cl)c2)/C1=C(\O)c1ccc2c(c1)OCCO2` (stereo not given) was tested, and the inhibition was -1.2% (inactive).
In the case of `COC(=O)CN1C(=O)[C@H]2[C@@H](c3ccc(C)o3)N3C(=O)CN(CC4CC4)C(=O)[C@@]3(Cc3ccccc3)[C@H]2C1=O`, the inhibition is reported as 5.1% (inactive).
In the case of `Cc1oc(=O)c(NC(=O)c2cccc(Cl)c2)cc1C(=O)c1ccccc1`, the inhibition is reported as -3% (inactive).
For `CCOC(=O)CC1C(=O)NCCN1c1nc2c(C)cccn2c(=O)c1/C=C1\SC(=S)N(C(C)CC)C1=O` (stereo not given), the inhibition was 55.7% (active).
With `O=c1[nH]cnc2sc3c(c12)CN(Cc1ccccc1)CC3` the inhibition was -2.4% (inactive).
`CCCN1C(=O)/C(=C/c2c(N3CCNC(=O)C3CC(=O)OC)nc3c(C)cccn3c2=O)SC1=S` (stereo not given) was tested, and the inhibition was 12.4% (inactive).
`O=C(Nc1nc2ccc3ccccc3c2s1)c1ccc(N2CCCCC2)c([N+](=O)[O-])c1` was tested, and the inhibition was 5.5% (inactive).
In the case of `O=C1c2ccc([N+](=O)[O-])cc2NC(c2ccco2)N1/N=C/c1ccco1` (stereo not given), the inhibition is reported as -4.6% (inactive).
`CC(C)(C)OC(=O)N1CCN(c2ccc(CNC(=O)c3ccc(Cl)cc3)cc2)CC1` was tested, and the inhibition was 4% (inactive).
In the case of `CC[n+]1c(C=C2C=C(C)OC(C)=C2)sc2ccccc21`, the inhibition is reported as 11.8% (inactive).
With `C[n+]1ccc(/C=C/c2c[nH]c3ccc(F)cc23)cc1` the inhibition was -4.5% (inactive).
In the case of `Cc1ccc(S(=O)(=O)N[C@@H](Cc2ccccc2)C(=O)N2CCC(C(=O)N[C@@H](CC(C)C)C(=O)O)CC2)cc1`, the inhibition is reported as 1% (inactive).
For `COc1ccc(C(=O)/C=C/C(=O)N(CC(=O)NC2CCCCC2)Cc2ccccc2)c(O)c1`, the inhibition was -0.1% (inactive).
`CCOC(=O)N1CC=C2C(C#N)=C(N)C(C#N)(C#N)[C@H](c3cccs3)C2C1` (stereo not given in full) was tested, and the inhibition was 12.4% (inactive).
With `COC(=O)c1sc(S(=O)(=O)N2CCC(C)CC2)c(C(=O)OC)c1C` the inhibition was 10.9% (inactive).
With `O=C(Nc1cccc(-c2cn3ccccc3n2)c1)c1cc2ccccc2oc1=O` the inhibition was -3.4% (inactive).
In the case of `CC(C)(C)OC(=O)N1CC=C2C(C#N)=C(N)C(C#N)(C#N)[C@H](c3cccnc3)[C@H]2C1`, the inhibition is reported as 3.8% (inactive).
With `CC(C)(C=O)C1=CC(=O)c2ccccc2C1=O` the inhibition was 78.8% (active).
`CN1CCc2nc(NC(=O)c3cccc(OC(F)F)c3)sc2C1` was tested, and the inhibition was 4.4% (inactive).
`O=C(Nc1cc([N+](=O)[O-])ccc1N1CCCC1)c1ccco1` was tested, and the inhibition was -5% (inactive).
`N#C/C(=C/c1ccc(Sc2nc3ccccc3[nH]2)o1)c1cccc(F)c1` was tested, and the inhibition was -1.5% (inactive).
With `COc1cccc(OC)c1OCc1cc(C2C3CCCC=C3C(C#N)=C(N)C2(C#N)C#N)c(C)cc1C` (stereo not given) the inhibition was 7% (inactive).
With `COc1ccc(OC)c2[nH]c(C(=O)N3CCC(C(=O)O)CC3)cc12` the inhibition was -3.2% (inactive).
For `CN(C(=O)COC(=O)c1ccccc1NC(=O)c1ccco1)C1CCS(=O)(=O)C1` (stereo not given), the inhibition was 29.1% (inactive).
For `O=C1Oc2ccccc2C(=O)/C1=C/N1CCN(c2ccccc2F)CC1`, the inhibition was -6.9% (inactive).
For `CC(/C=C1\SC(=O)N(CCCC(=O)O)C1=O)=C\c1ccccc1`, the inhibition was -14.5% (inactive).
In the case of `CC(C)[C@H](Nc1ccc(S(=O)(=O)N2CCOCC2)cc1[N+](=O)[O-])C(=O)OCC(=O)N(C(C)C)C(C)C`, the inhibition is reported as 11.5% (inactive).
For `Cc1csc2c(N3CCC(C(=O)O)CC3)ncnc12`, the inhibition was -2.1% (inactive).
`CC(NC(=O)Cn1nc(C(=O)O)c2ccccc2c1=O)C12CC3CC(CC(C3)C1)C2` (stereo not given) was tested, and the inhibition was 8% (inactive).
With `COc1ccc(S(=O)(=O)N2CCOC2CNC(=O)C(=O)NCCc2c[nH]c3ccccc23)cc1` (stereo not given) the inhibition was 4.5% (inactive).
In the case of `O=C(NCC1CC1)Nc1ccccc1`, the inhibition is reported as -5% (inactive).
With `O=C(CCCn1c(=O)[nH]c2cc(Cl)ccc2c1=O)NCCCN1CCCC1` the inhibition was 1.1% (inactive).
With `CCc1nnc(NS(=O)(=O)c2ccc(NC(=S)NC(=O)/C=C/c3ccc(F)cc3)cc2)s1` the inhibition was 11.3% (inactive).
For `COc1cc([N+](=O)[O-])cc(/C=C2/SC(=S)N(Cc3ccccc3)C2=O)c1O`, the inhibition was 2.7% (inactive).
`COc1cc([C@@H]2[C@H]3CN(C)CC=C3C(C#N)=C(N)C2(C#N)C#N)cc2c1OCO2` was tested, and the inhibition was 48.3% (inactive).
In the case of `N#Cc1c(C(F)(F)F)cc(=O)[nH]c1SCC(=O)O`, the inhibition is reported as -12% (inactive).
In the case of `Cc1ccc(CCNC(=O)CCS(=O)(=O)c2ccc(Br)cc2)cc1`, the inhibition is reported as 3.1% (inactive).
For `CCCCc1nc(SCC(=O)Nc2cccc(Cl)c2)n[nH]1`, the inhibition was -17% (inactive).
For `COC(=O)c1cccc(NC(=O)c2nn(C(C)C)c(=O)c3ccccc23)c1`, the inhibition was 25.1% (inactive).
With `CCOC(=O)c1ccccc1NC(=O)Cn1cnc2c(oc3ccccc32)c1=O` the inhibition was 8.3% (inactive).
For `Cn1c(=O)cc(OCC(=O)NCCc2ccc(Cl)cc2)c2ccccc21`, the inhibition was 13.1% (inactive).
In the case of `CCOC(=O)CC1C(=O)NCCN1c1nc2ccc(C)cn2c(=O)c1/C=C1\SC(=S)N(CC(C)C)C1=O` (stereo not given), the inhibition is reported as 21.7% (inactive).
With `COc1ccc(N2CCN(C(=O)C(=O)c3cn(CC(=O)N4CCCCCC4)c4ccccc34)CC2)cc1` the inhibition was 2.6% (inactive).
`CC(C)NC(=O)/C(C#N)=C/c1ccc(N(C)C)o1` was tested, and the inhibition was 19.2% (inactive).
For `O=C(NCc1ccco1)C(=O)NCC1OCCCN1S(=O)(=O)c1ccc(Cl)cc1` (stereo not given), the inhibition was -6.3% (inactive).
For `CCN(CC)c1ccc2c(C)c(Cl)c(=O)oc2c1`, the inhibition was 8.4% (inactive).
In the case of `Cc1ccc(-c2cccc(C(=O)NCCc3ccccc3)n2)c2ccccc12`, the inhibition is reported as -3.7% (inactive).
For `COC(=O)c1cc(OC)c(OC)cc1N1C(=O)CCCC1=O`, the inhibition was 8.7% (inactive).
`CC(C)c1ccc(C2C3CSCC=C3C(C#N)=C(N)C2(C#N)C#N)cc1` (stereo not given) was tested, and the inhibition was -18.5% (inactive).
With `CC1CCCC(C)N1C(=O)c1cc2ncc(CCCl)cn2n1` (stereo not given) the inhibition was -11.5% (inactive).
`CCN(c1ccccc1)S(=O)(=O)c1ccc(Cl)c(NC(=O)CSc2n[nH]c(N)n2)c1` was tested, and the inhibition was 0.7% (inactive).
For `CC[n+]1c(/C=C/c2ccc(N(C)C)cc2)ccc2ccccc21`, the inhibition was 6.3% (inactive).
